High-throughput results from PubChem.
Compounds with a hit are over-represented: about 32% of the library has one in this group of screens.
CYP2C19 act: human CYP2C19 activators, primary screen, biochemical, luminescence; recombinant CYP2C19, luciferin-H EGE luminescence; stronger effect = higher value; 0 = fully inhibited enzyme, 1 = untreated enzyme; 96,000 tested, under 10 active; activation factor at 5 µM; AID 1025, 2008;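 active = activation factor of at least 2 at 5 µM in the primary screen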;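 also: 0 = wells with 2.5 mM tranylcypromine and 1 = vehicle-only wells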
Target sequence (P33261 whole entry, looked up): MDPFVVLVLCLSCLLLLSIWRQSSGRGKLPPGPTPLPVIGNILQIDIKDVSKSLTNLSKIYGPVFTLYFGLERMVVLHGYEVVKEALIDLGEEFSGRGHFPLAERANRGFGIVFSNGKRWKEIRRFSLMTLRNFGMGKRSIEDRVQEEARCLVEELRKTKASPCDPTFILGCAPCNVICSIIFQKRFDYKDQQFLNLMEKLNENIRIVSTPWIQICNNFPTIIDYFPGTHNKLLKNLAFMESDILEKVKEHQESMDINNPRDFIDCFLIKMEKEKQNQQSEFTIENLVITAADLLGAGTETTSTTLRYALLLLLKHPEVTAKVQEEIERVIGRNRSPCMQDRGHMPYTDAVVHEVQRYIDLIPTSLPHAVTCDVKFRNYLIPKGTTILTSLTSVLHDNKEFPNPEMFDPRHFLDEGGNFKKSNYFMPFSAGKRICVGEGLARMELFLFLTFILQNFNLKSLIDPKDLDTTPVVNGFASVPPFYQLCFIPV
CYP2C9 inhib: blockers of cytochrome P450 2C9 activity – biochemical, luminescence, ADME assay, primary screen | AID 777, 2007 | CYP2C9 Supersomes, luciferin-H conversion | P11712 | actives 20% (n = 96,000) | inhibition, % at 5 µM;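 active = blocking of liver enzyme CYP2C9 beyond about 50% at 5 µM, limit read from the data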
PostGolgi ctrl: growth inhibition of yeast control strain, primary screen, counter-screen for post-Golgi transport modulator project | efflux-deficient yeast background strain, growth absorbance A615, 16 h | inhibition, % at 10 µM | actives 5% (n = 98,000) | AID 738, 2007
CYP2C9 activ: human CYP2C9 activators, primary screen, biochemical, luminescence | Cytochrome P450 2C9 (Homo sapiens), P11712 | recombinant CYP2C9, luciferin-H conversion; stronger effect = higher value; factor 1 = untreated enzyme, 0 = blocked | activation factor at 5 µM | actives 1.4% (n = 96,000) | AID 1024, 2008;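 active = activation factor of 2 or more for CYP2C9 at a 5 µM dose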;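 also: 0 = sulfaphenazole-blocked wells and 1 = vehicle-only wells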
CYP2C19 inhib: blockers of cytochrome P450 2C19 activity – biochemical, luminescence, ADME assay, primary screen | P33261 | CYP2C19 Supersomes, luciferin-H EGE luminescence, 30 min | inhibition, % at 5 µM | actives 21% (n = 96,000);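 active = CYP2C19 inhibition above a set limit at 5 µM in the primary screen, cut at about 50% in these data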;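 also: plate controls were negative control wells for no effect and 2.5 mM tranylcypromine positive control for full effect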
PostGolgi yeast: phenotypic screen on post-Golgi transport, primary screen | post-Golgi transport phenotypic cell assay | inhibition, % at 10 µM | actives 0.9% (n = 98,000) | AID 739, 2007;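 also: yeast cells grown in 1536-well plates; yeast grown about 18 h at 30C before absorbance read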
* = called active by the depositor; · = not tested or not shown. Rule as the data show it, unless noted: active = inhibition above about 30%; inactive = the rest.

SMILES	CYP2C19 act	CYP2C9 inhib	PostGolgi ctrl	CYP2C9 activ	CYP2C19 inhib	PostGolgi yeast
Cc1nn(-c2ccccc2)c(Cl)c1C(=O)Nc1nnc(C2CCCC2)s1	0.6	94*	4	0.1	44	-4
CC(C)Oc1ccc(/C(O)=C2/C(=O)C(=O)N(CCN(C)C)C2c2ccco2)cc1 (configuration not stated)	1.1	-22	2	1.2	-7	41*
Clc1cccc(OCCn2cncn2)c1Cl	0.2	-81	3	1.8	84*	-11
CN(Cc1nc(-c2ccncc2)no1)S(=O)(=O)c1ccc(Cl)cc1	0	93*	25	0.1	96*	1
COc1ccc(C)cc1S(=O)(=O)N(CC(=O)O)c1ccccc1	1	50	2	0.5	-4	-3
Cc1ccc(OCc2nc(-c3ccccn3)n[nH]2)cc1	0.9	18	-3	0.8	11	-1
COC(=O)c1cc2ccsc2n1CC(=O)N(C)c1ccccc1	0.4	23	5	0.8	56*	-3
O=C(CSc1ncn(-c2ccccc2)n1)Nc1ccc(Br)cn1	0.2	58*	15	0.4	75*	-1
CCOc1ccccc1N(CC(=O)N1CCOCC1)S(=O)(=O)c1ccccc1	0.7	76*	1	0.2	29	-8
CCCC(C(=O)O)N1C(=O)/C(=C2\C(=O)N(C)c3ccccc32)SC1=S (configuration not stated)	0.9	68*	·	0.3	6	·
CCCN(CCC)c1nc(N)nc(-c2cc(Cl)ccc2OC)n1	0.4	16	56*	0.8	58*	9
c1ccc(-n2ncc3c(N4CCN(c5ccccn5)CC4)nc(N4CCOCC4)nc32)cc1	0.8	25	·	0.8	18	·
CCCc1nc2ccccc2c(=O)n1NC(=O)c1c(O)c2cccc3c2n(c1=O)CCC3	1.2	-5	29	1.1	-16	18
O=C(CN1CCCCC1)Nc1ccc(S(=O)(=O)NC2CCCCC2)cc1	0.5	72*	6	0.3	47	-5
O=C(COc1ccc(S(=O)(=O)N2CCCC2)cc1Cl)NC1CCCC1	1	48	-11	0.5	4	7
O=C(CCNS(=O)(=O)c1ccc(Br)cc1)NCc1ccc2c(c1)OCO2	0.8	-6	-1	1.1	22	2
Brc1ccccc1-c1nnc(COc2ncnc3c2cnn3-c2ccccc2)o1	0.8	30	74*	0.7	16	1
O=C(c1ccc(NC(=O)C2(c3ccccc3)CCOCC2)cc1)N1CCOCC1	1.2	-16	6	1.2	-16	-7
COc1ccc(C(C)=O)cc1CSc1nnc(-c2ccc(Cl)cc2)n1-c1ccccc1	0.5	45	26	0.5	50*	-7
O=[N+]([O-])c1ccc(-c2cnc(SCc3ccccc3Cl)[nH]2)cc1	0.9	52*	42*	0.5	8	4
COc1cc(CCC(=O)OCC(=O)Nc2nc(C)c(Cl)cc2Cl)cc(OC)c1OC	0.8	-13	22	1.1	20	-8
COc1cc(C2NC(=O)C(C#N)=C(S)N2c2ccc(C)cc2)ccc1OC(C)C (configuration not stated)	1	13	7	0.9	2	-4
CCOc1ccccc1NC1c2ccccc2C(=O)N1c1cccnc1 (configuration not stated)	0.5	5	10	0.9	52*	4
O=C(CCCn1c(=S)[nH]c2ccc(Br)cc2c1=O)NCC1CCCO1 (configuration not stated)	0.9	-38	3	1.4	14	-9
COc1cc(/C=C(/NC(=O)c2ccccc2Cl)C(=O)O)cc(OC)c1OC	1.1	-7	4	1.1	-7	6
SMILES	CYP2C19 act	CYP2C9 inhib	PostGolgi ctrl	CYP2C9 activ	CYP2C19 inhib	PostGolgi yeast
COc1ccc(C(=O)Oc2ccc3oc(=O)sc3c2)cc1	1.1	4	6	1	-5	3
COC(=O)c1ccc(COC(=O)c2ccccn2)cc1	0.5	44	-9	0.6	48	-1
CCOc1ccccc1C1C(C(=O)Nc2ccc(OC)cc2)=C(C)Nc2nc(CCCO)nn21 (configuration not stated)	·	·	-2	·	·	6
c1ccc(N2CCN(Cc3nnnn3C3CCCCC3)CC2)cc1	0.4	87*	0	0.1	64*	-1
COc1cccc(CNC(=O)Cn2cc3c(n2)CCCCC3)c1	0.1	-140	11	2.4*	92*	-3
CC1=NN(C(=O)c2cccc(Cn3nc(C)c([N+](=O)[O-])c3C)c2)C(O)(C(F)(F)F)C1 (configuration not stated)	0.5	70*	-3	0.3	47	1
O=C1CCCN1CN(C(=O)c1ccccc1)c1ccc(F)cc1	1.1	-6	6	1.1	-13	-3
O=C(CN(Cc1ccco1)C(=O)CNS(=O)(=O)c1ccccc1)NCc1ccc(F)cc1	0.4	62*	10	0.4	61*	-8
Cc1cccc(NC(=S)NN2CCN(C)CC2)c1	1	-3	-1	1	2	0
COc1ccc(Cl)cc1NC(=O)N1CCN(S(C)(=O)=O)CC1	1	-58	1	1.6	-5	-3
Cc1ccc(Nc2nc(Nc3ccc(C)cc3)nc(SC3=NCCS3)n2)cc1	0.5	86*	38*	0.1	50	-3
CCOC(=O)c1c(C)[nH]c(C(=O)OCC(=O)NC2CCS(=O)(=O)C2)c1C (configuration not stated)	1.1	8	5	0.9	-11	-4
CCOC(=O)N1CCN(Cc2nc(N)nc(Nc3ccc(OCC)cc3)n2)CC1	0.9	11	-2	0.9	8	-8
CCn1c(=O)cc(SCC(=O)N2CCN(c3ccccc3F)CC2)c2ccccc21	0.6	-121	13	2.2*	41	10
Cc1ccc(NC2=C(N3CCCCC3)C(=O)c3ccccc3C2=O)cc1	0.6	28	26	0.7	43	11
CCN(CC)S(=O)(=O)c1ccc(Cl)c(C(=O)NCc2ccccc2Cl)c1	0.6	-30	22	1.3	39	-1
COCCOC(=O)C1=C(C)NC(=O)NC1c1c(OC)ncnc1OC (configuration not stated)	1	1	-1	1	0	-1
O=C(c1ccc(Cl)cc1)N1CCCC(c2ccccc2)=N1	0.7	20	36*	0.8	29	14
CC(=O)NCCn1c(SCC(=O)OCc2ccccc2)nc2ccccc2c1=O	0.1	52*	13	0.5	86*	1
